Screening data from PubChem.
The list is not random: actives were taken first. Their share in the collection is about 6.8%.
C diff HTS: inhibitors of Clostridium difficile growth; growth activity, negative = inhibition, % at 16 µg/mL (by protocol); Clostridium difficile clinical isolate growth, OD600, 24 h; stronger effect = lower value; AID 1259249; actives 0.25% (n = 86,000);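 active = mean growth activity at or below -80% and every replicate also at or below -80%; inconclusive = mean at or below -80% but some replicate above -80%; inactive = mean growth activity above -80%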;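 note: 0% = DMSO wells and -100% = levofloxacin 16 µg/mL wells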
T cruzi growth-1: blocks T. cruzi growth in NIH3T3 culture; AID 624255; actives 5.9% (n = 77,000); T. cruzi beta-gal in NIH3T3, GalScreen luminescence, 90 h; inhibition, % at 8.34 µM;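 active = mean inhibition above about 93%, with at least 55% of replicates each passing it, limit read from the data, passing the limit was not always enough; inconclusive = only one of those two conditions holds; inactive = neither condition holds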
Pf Dd2 growth: inhibitors of Plasmodium falciparum Dd2 growth; P. falciparum Dd2 growth, SYBR Green, 72 h; stronger effect = lower value; activity change, % at 10 µM; actives 2.3% (n = 94,000); in the data active = activity change below about -80%; inconclusive = no clear call, values can overlap the other calls
T cruzi growth-2: Trypanosoma cruzi proliferation inhibition; inhibition, % at 8.35 µM; shares compounds with T cruzi growth-1; actives 72% (n = 5,600); T. cruzi beta-gal in NIH3T3, GalScreen luminescence, 90 h; AID 651739;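 active = mean replicate inhibition above about 95% and at least 55% of replicates individually reaching it, limit read from the data; inconclusive = only one of the two criteria is met; inactive = neither criterion is met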
T cruzi growth-3: blocks T. cruzi growth in NIH3T3 host cells; shares compounds with T cruzi growth-1; T. cruzi beta-gal in NIH3T3, GalScreen luminescence, 90 h; inhibition, % at 2.09 µM; actives 21% (n = 5,600);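 active = mean inhibition above about 95%, with at least 55% of replicates also reaching it, limit read from the data; inconclusive = meets just one of the two conditions; inactive = meets neither condition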;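 note: plate controls were neutral control median for no effect and positive control median for full effect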
3T3 cytotox: kills mouse NIH/3T3 fibroblasts. shares compounds with T cruzi growth-1. NIH/3T3 viability, CellTiter-Glo ATP luminescence, 90 h. cytotoxicity (signal decrease), % at 8.35 µM. actives 14% (n = 5,600). AID 651742;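 active = mean signal decrease across replicates above about 35% based on untreated-well scatter, with enough replicates individually passing, limit read from the data; inconclusive = no rule stated though some were filed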;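 note: 0% = median of neutral control wells and 100% = median of positive control wells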
3T3 cytotox 2: cytotoxicity in mouse NIH/3T3 fibroblasts. inhibition, % at 24.9 µM. actives 56% (n = 5,600). shares compounds with T cruzi growth-1. NIH/3T3 viability, CellTiter-Glo ATP luminescence, 90 h;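 active = mean loss of cell viability signal at or above a set limit, and enough replicates individually reaching it; inconclusive = meets only the mean limit or only the replicate share; inactive = meets neither condition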;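 note: 0% = median of neutral control wells and 100% = median of positive control wells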
Numbers without * were called inactive; ? = inconclusive; · = not tested or not shown.

SMILES | C diff HTS | T cruzi growth-1 | Pf Dd2 growth | others
C[C@@H](O)C#Cc1ccc([C@H]2[C@H](CO)N3CCCCN(S(=O)(=O)Cc4ccccc4)C[C@@H]23)cc1 | -7 | 67 | -22
CO[C@@H]1CN(C)C(=O)c2ccc(NC(C)=O)cc2OC[C@H](C)N(C(=O)C2CCCCC2)C[C@H]1C | · | 27 | ·
COc1ccccc1S(=O)(=O)N(C)C[C@H]1OCc2cn(nn2)CCCC(=O)N([C@H](C)CO)C[C@H]1C | · | -25 | -7
C[C@H]1CN([C@@H](C)CO)C(=O)c2cccc(NC(=O)C3CCCCC3)c2O[C@H]1CN(C)C | 19 | 22 | -1
O=C(C[C@@H]1C=C[C@H](NC(=O)C2CC2)[C@@H](CO)O1)NCCCN1CCOCC1 | 1 | · | 9
C/C=C/c1ccc2c(c1)O[C@@H](CN(C)C(=O)Nc1ccccc1)[C@@H](C)CN([C@H](C)CO)S2(=O)=O | -6 | 22 | -16
CO[C@H](CN(C)S(=O)(=O)c1ccc(F)cc1)[C@@H](C)CN([C@@H](C)CO)S(=O)(=O)c1cccc(Cl)c1 | · | 86 | -20
C[C@H](CO)N1C[C@H](C)[C@@H](CN(C)Cc2ccc(Oc3ccccc3)cc2)Oc2ccc(NC(=O)Nc3ccc4c(c3)OCO4)cc2C1=O | 16 | ? | -25 | T cruzi growth-2=111*;T cruzi growth-3=-24;3T3 cytotox=15;3T3 cytotox 2=-2
CCCNC(=O)[C@@H]1[C@@H](CO)[C@@H]2Cn3c(ccc(-c4cccc(F)c4)c3=O)[C@H]1N2C(=O)c1ccccn1 | -4 | 103* | 12 | T cruzi growth-2=?;T cruzi growth-3=27;3T3 cytotox=-20;3T3 cytotox 2=-1
COc1ccc(S(=O)(=O)Nc2ccc3c(c2)C(=O)N([C@H](C)CO)C[C@@H](C)[C@@H](CN(C)C(=O)NC(C)C)O3)cc1 | -1 | -2 | 6
C[C@H]1CN([C@@H](C)CO)S(=O)(=O)c2ccc(C#CC3CC3)cc2O[C@@H]1CN(C)CC1CCOCC1 | 1 | ? | -14 | T cruzi growth-2=103*;T cruzi growth-3=78;3T3 cytotox=14;3T3 cytotox 2=99*
O=C(c1cccc(F)c1)N1CCCCN2[C@@H](CO)[C@@H](c3ccc(-c4cccnc4)cc3)[C@@H]2C1 | -5 | 8 | 5
CN1C(=O)c2cc(NC(=O)Cc3cccs3)ccc2OC[C@H]2O[C@H](CC(=O)N[C@@H]3CCN(Cc4ccccc4)C3)CC[C@@H]21 | 1 | 53 | ·
